Hits are enriched below; roughly 0.51% of the tested compounds scored in any of these assays.
FMDV FLuc – shows antiviral activity against foot and mouth disease virus. actives 0.23% (n = 120,000). AID 1745856. FMDV antiviral cell assay, firefly luciferase signal. Potency, µM (doses to about 57.5 µM), usual class: inhibitors; note: nearly all actives have a fitted effect of over 60% in size
FMDV RLuc – FMDV antiviral activity by Renilla signal | FMDV replicon cells, Renilla luciferase signal | Potency, µM (highest dose often 57.5 µM), most hits filed as inhibitors | actives 0.32% (n = 120,000) | AID 1745857; note: nearly all actives have a fitted effect of over 55% in size
Hits are given with their value; . = inactive; ? = inconclusive; ! = not confirmed by another sample; [ ] = dose if it differs, or a comment. Calls come from the whole dose curve.

SMILES | FMDV FLuc | FMDV RLuc
COc1cc(CN(C(=O)c2ccc(OC(C)C)cc2)c2ccccn2)cc(OC)c1OC | ? | 10µM
Cc1cc(C(=O)Cn2c(Cl)nc3c2c(=O)n(C)c(=O)n3C)c(C)n1C | . | .
CNc1cccc(Cl)c1Cl | . | .
CCc1c(C)sc(NC(=O)C(C)(C)C)c1C#N | . | .
Cc1oc(-c2nc(C#N)c(NCCN(C)C)o2)cc1S(=O)(=O)N(C)Cc1ccccc1 | . | .
Cc1ccc(C)c(-c2csc(Nc3ccc(S(=O)(=O)Nc4nc(C)cc(C)n4)cc3)n2)c1 | . | .
CN(C)CCNc1oc(-c2ccc(S(=O)(=O)N3CCOCC3)cc2)nc1C#N | . | .
Cc1cccc(OCCCn2cnc3c2c(=O)n(C)c(=O)n3C)c1 | . | .
Cn1nc(C(=O)Nc2ccccc2Oc2ccccc2)c2ccccc2c1=O | . | .
CCCCCCCCCCCCSCCS(=O)(=O)OCC(F)(F)C(F)F | . | .
N#Cc1cccc(NC(=O)CCSCc2ccccn2)c1 | . | .
Cc1ccc(C(C)C)c(OCC(O)Cn2cnc3c2c(=O)n(C)c(=O)n3C)c1 (stereo unspecified) | 25µM | 25µM
CC(C(=O)NC(N)=O)N(C)Cc1ccc(C(=O)NC2CC2)cc1 (stereo unspecified) | . | .
Cc1ccc(CN(C)Cc2cc(=O)oc3ccc(C)cc23)cc1 | . | .
CCS(=O)(=O)c1ncc(Cl)c(C(=O)N(Cc2ccccc2)C2CCS(=O)(=O)C2)n1 (stereo unspecified) | ? | 25µM
O=c1c2cnc(N3CCc4ccccc4C3)nc2ccn1-c1cc(Cl)cc(Cl)c1 | . | .
CC(Oc1ccc(F)cc1)C(=O)Nc1nc(-c2ccc(F)cc2)ns1 (stereo unspecified) | 22µM | 22µM
CC(=O)Nc1ccc(NC(=O)c2cc(S(=O)(=O)N3CCOCC3)c(Cl)cc2Cl)cc1 | . | .
O=S(=O)(Nc1nc2ccccc2nc1Nc1ccccc1)c1ccc(Cl)s1 | 4.47µM | ?
Cc1cc2cc(NS(=O)(=O)c3cccc(F)c3)ccc2[nH]1 | . | .
N#CC1(NC(=O)CSCc2ccc(Cl)cc2)CCCCCC1 | . | .
COc1ccc(Cl)cc1NC(=O)CCn1nc(-c2cccs2)oc1=O | . | .
Cc1ccc(C2CC(=O)N3CN(Cc4ccccc4)CSC3=C2C#N)cc1 (stereo unspecified) | . | .
C=C(C)COc1ccc2c(C)c(CC(=O)NCCc3ccc(S(N)(=O)=O)cc3)c(=O)oc2c1 | 4µM | 3.5µM
Cc1ccc(C(=O)NC(NC(=O)c2ccc(Cl)cc2)C(Cl)Cl)cc1 (stereo unspecified) | . | .
SMILES | FMDV FLuc | FMDV RLuc
CC1CC(=O)Nc2ccccc2N1C(=O)c1ccccc1 (stereo unspecified) | . | .
O=S(=O)(Cc1ccccc1)CC1CC1(Cl)Cl (stereo unspecified) | . | .
CSc1ncc(Cl)c(C(=O)N(Cc2ccc(C)cc2)C2CCS(=O)(=O)C2)n1 (stereo unspecified) | . | .
CCS(=O)(=O)c1ncc(N(Cc2ccccc2)Cc2ccco2)c(C(=O)Nc2cccc(Cl)c2C)n1 | . | .
Cc1ccsc1C(=O)/C(C#N)=C\c1ccc(C(=O)O)cc1 | . | .
O=C(C1CCC(CNS(=O)(=O)c2cccs2)CC1)N1CCN(c2ccc(Cl)cc2)CC1 (stereo unspecified) | ? | 4.5µM
CCNC(=O)NC(=O)C(C)N(C)CC(=O)Nc1cccc2ccccc12 (stereo unspecified) | . | .
CCCn1nc(C)cc1CN(C)c1ccc(NC(=O)c2ccc(OC)cc2)cc1C(=O)O | . | .
Cc1oc(-c2cccs2)nc1CC(=O)NCC1CCCO1 (stereo unspecified) | . | .
O=C(Nc1ccccc1)c1ccc(NN=C2CCCCC2)c([N+](=O)[O-])c1 | . | .
Cc1ccccc1OCC(O)CN1CCN(c2nccs2)CC1 (stereo unspecified) | . | .
CC(C)(C)c1cc(C(C)(C)C)c2oc(=O)c(-c3nc4ccccc4[nH]3)cc2c1 | . | .
Nc1cccc(-c2ccn[nH]2)c1 | . | .
O=C(C1CCN(S(=O)(=O)c2cccs2)CC1)N1CCN(c2cccc(Cl)c2)CC1 | . | .
CN1CCN(Cc2ccc(CNCc3ccc(C#N)cc3)cc2)CC1 | . | .
CCSc1ncc2c(=O)n(CC(=O)Nc3cccc(Br)c3)cnc2n1 | . | .
O=S(=O)(Nc1nc2ccccc2nc1Nc1cccc(F)c1)c1cccc(Cl)c1 | 3.55µM | 3.98µM
CCc1ccccc1Nc1nn2c(=O)c3ccc(C(=O)NC(C)c4ccccc4)cc3nc2s1 (stereo unspecified) | 11µM | ?
CCCCS(=O)(=O)c1oc(-c2ccc(F)cc2)nc1S(=O)(=O)c1ccccc1 | 28µM | .
CCc1c(C)nc2nncn2c1NCc1ccc(Cl)cc1 | . | ?
Cc1cc(C)cc(C(=O)NCCc2csc(-c3ccc(C(F)(F)F)cc3)n2)c1 | . | .
O=C(Cc1ccccc1)NC1CCN(c2ccc(S(=O)(=O)C(F)(F)F)cc2)CC1 | 3.2µM | 3.5µM
CCCn1c(NCc2ccc(C)cc2)nc2c1c(=O)n(C)c(=O)n2C | ? | 28µM
COc1cc2c(cc1OC)CN(C(=O)CCc1ncc(-c3c(F)cccc3F)o1)CC2 | . | .
CCOc1ccccc1NC(=O)CN(C)S(=O)(=O)c1ccc2nc(C)sc2c1 | ? | 32µM
SMILES | FMDV FLuc | FMDV RLuc
Cc1c(CC(=O)Nc2ccc(C(C)C)cc2)c(=O)oc2cc(O)ccc12 | . | .
CCN1CCN(c2oc(-c3ccc(F)cc3)nc2C#N)CC1 | . | .
O=C(CCc1ccccc1)NC1CCN(c2ccccc2S(=O)(=O)C(F)(F)F)CC1 | . | ?
COc1ccc(Nc2sc(C(=O)c3ccc(Cl)cc3)c(N)c2C(N)=O)cc1 | . | .
CC(C)c1ccc(NC(=O)Cn2c(=O)oc3cc(S(=O)(=O)N4CCCC4)ccc32)cc1 | 6.3µM | ?
Cc1ccccc1C(=O)Nc1nc(-c2ccc(Br)cc2)ns1 | ? | 35µM
CCN1CCN(c2cc(-c3ccc(F)cc3)c3c(n2)CCCCCC3)CC1 | ? | 11µM
O=S(=O)(Nc1nc2ccccc2nc1Nc1ccc(F)cc1)c1ccc(F)cc1 | 2.51µM | 3.55µM
COC(=O)C1=C(C)N(C2CCCC2)C(=O)C1(NC(=O)C1CC1)C(F)(F)F (stereo unspecified) | . | .
COc1ccc(-c2c(C(F)(F)F)oc3cc(OS(C)(=O)=O)ccc3c2=O)cc1OC | 3.55µM | ?
COc1ccc(-c2c(C)oc3cc(OCC(=O)OC(C)(C)C)ccc3c2=O)cc1OC | 28µM | ?
CC(C(=O)Nc1sc2c(c1C#N)CCCCC2)n1cnc2c1c(=O)n(C)c(=O)n2C (stereo unspecified) | ? | 14µM
C[C@H]1O[C@@H](O[C@H]2[C@@H](O)C[C@H](O[C@H]3[C@@H](O)C[C@H](O[C@H]4CC[C@@]5(C)[C@H](CC[C@@H]6[C@@H]5CC[C@]5(C)[C@@H](C7=CC(=O)OC7)CC[C@]65O)C4)O[C@@H]3C)O[C@@H]2C)C[C@H](O)[C@@H]1O | ? | .
O=C(CSc1ncnc2ccccc12)c1ccc2c(c1)OCCCO2 | . | 14µM
CN(Cc1ccsc1)C(=O)CSc1nnc(COc2ccc(Cl)cc2)n1C | . | .
Nc1nccnc1C(=O)NCc1cccnc1 | . | .[1.06 µM]
COc1cc(C2CC(=O)Nc3c2sc(C(=O)O)c3-c2ccc(F)cc2)cc(OC)c1OC (stereo unspecified) | . | .
Cc1c(-c2ccccc2)sc2ncn(CC(=O)NC3CCCc4ccccc43)c(=O)c12 (stereo unspecified) | . | .
C[C@H]1O[C@@H](O[C@H]2CC[C@@]3(C)[C@H](CC[C@@H]4[C@@H]3C[C@@H](O)[C@]3(C)[C@@H](C5=CC(=O)OC5)CC[C@]43O)C2)C[C@H](O)[C@@H]1O[C@H]1C[C@H](O)[C@H](O[C@H]2C[C@H](O)[C@H](O[C@@H]3O[C@H](CO)[C@@H](O)[C@H](O)[C@H]3O)[C@@H](C)O2)[C@@H](C)O1 | .[11.5 µM] | .
Cc1ccc(Cl)cc1-n1ncc2c(NC3CCCCCC3)ncnc21 | ? | 25µM!
O=S(=O)(Nc1cccc(C(F)(F)F)c1)c1ccc(-c2cnc(C3CC3)o2)cc1 | ? | .
CCCCS(=O)(=O)c1oc(-c2cccs2)nc1S(=O)(=O)c1ccc(F)cc1 | 28µM | .
CC1OC(OC2C(O)CC(OC3C(O)CC(OC4CCC5(C)C(CC[C@@H]6[C@@H]5CCC5(C)C(C7=CC(=O)OC7)CCC65O)C4)OC3C)OC2C)CC(O)C1O (stereo partly specified) | 0.25µM | 0.56µM
CCSc1ccccc1C(=O)Nc1ccc2c(c1)CCC2 | . | .
CCOC(=O)c1ccc(NC(=O)COC(=O)c2ccc3ccccc3n2)cc1 | . | .

Screening results (PubChem BioAssay)
